These results are taken from PubChem BioAssay.

The source made the active and inactive calls.

One experiment addresses Albumin (Bos taurus) (UniProt P02769). Description: bovine serum albumin binders on microarray, profiling panel, artefact control for SMM control protein annotation, biochemical, small-molecule microarray, Alexa647 label, 635/667 nm fluorescence (AID 1118).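 Note: score merges 667 nm emission intensity and signal-to-noise per printed compound spot.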 As to conditions: BSA-A647 binding, fluorescence 635 nm, higher = more signal.
Experiment [1] is described as follows: small-molecule microarray binders of probe aXIP, primary screen, biochemical, NeuroSMM set, 635/667 nm fluorescence (AID 1119).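 Note: probe is the protein aXip251-270 applied at 1 µg/mL to compound-printed slides; binding of probe to printed compounds measured as 667 nm fluorescence plus signal to noise.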 As to conditions: higher = more signal, called active from +8 up or from −8 down.
Experiment [2] can be described thus: small-molecule binders of probe aNOTCH3, primary screen, biochemical, small-molecule microarray, 635/667 nm fluorescence (AID 1120).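 Note: probe is a biotin-tagged antibody raised against NOTCH3 rather than NOTCH3 protein; score merges spot fluorescence near 667 nm with spot signal to noise.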 As to conditions: higher = more signal.
Experiment [3] in a line: small-molecule binders of probe aNOTCH2, primary screen, biochemical, small-molecule microarray, 635/667 nm fluorescence (AID 1121).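 Note: score merges feature fluorescence read at 667 nm with its signal to noise.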 The note with it: higher = more signal.
Experiment [4] has as its target Carbonic anhydrase 2 (Homo sapiens) (UniProt P00918). Put plainly: CAII small-molecule binders, profiling panel, biochemical, small-molecule microarray, Alexa647-labelled CAII (AID 1122). The note with it: CAII-A647 binding fluorescence, higher = more signal.
A short description of experiment [5]: COS7 lysate on small-molecule microarray, probe aHis, 635 nm (AID 1123).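 Note: z-score combines 667nm fluorescence intensity with signal-to-noise per printed compound spot.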 The note with it: COS7 cell lysate, fluorescence, higher = more signal.
The nature of experiment [6]: compound binding in COS7 lysate, probe aLAP1, primary screen, cell lysate, small-molecule microarray (AID 1124).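 Note: lysate comes from COS7 cells expressing LAP1 and is applied at 0.3 µg/mL; score merges spot fluorescence near 667 nm with signal-to-noise over triplicate slides.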 As to conditions: probe aLAP1, fluorescence, higher = more signal.
For another experiment, the system named is Sam68 (KHDRBS1). Put plainly: Sam68 small-molecule binders, primary screen, biochemical, small-molecule microarray, 635 nm fluorescence (AID 1125).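 Note: score merges 667 nm channel intensity with signal to noise over triplicate slides.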 As to conditions: small-molecule microarray binding, higher = more signal.
The subject of experiment [7] is Chordin-like protein 2 (CHRDL2). Description: CHRDL2 small-molecule binders, primary screen, biochemical, small-molecule microarray, 635 nm fluorescence (AID 1126).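 Note: printed compound slides probed with Chrdl2 protein at 4 µg/mL for 1 h at 4 C; score merges 667 nm emission intensity with signal to noise over three replicate slides.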 The note with it: small-molecule microarray binding, fluorescence 635 nm; higher = more signal.
In experiment [8] the target is Concanavalin-A (Canavalia ensiformis) (UniProt P02866). Description: ConA small-molecule binders, primary screen, artefact control for SMM control protein annotation, biochemical, small-molecule microarray, Alexa647 label, 635 nm (AID 1127).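 Note: z combines 667 nm emission intensity with signal-to-noise across three replicate slides.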 As to conditions: ConA-A647 binding fluorescence, higher = more signal.
Sequence of Concanavalin-A (Canavalia ensiformis) (P02866 whole entry, looked up): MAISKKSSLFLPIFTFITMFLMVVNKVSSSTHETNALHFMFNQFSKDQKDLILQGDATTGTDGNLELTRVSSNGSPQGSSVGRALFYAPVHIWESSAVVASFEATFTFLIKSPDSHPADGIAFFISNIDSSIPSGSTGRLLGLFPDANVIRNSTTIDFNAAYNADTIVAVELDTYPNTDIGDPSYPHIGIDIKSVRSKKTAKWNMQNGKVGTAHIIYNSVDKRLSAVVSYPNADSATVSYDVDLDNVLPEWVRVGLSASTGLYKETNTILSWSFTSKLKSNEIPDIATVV

Sequence of Albumin (Bos taurus) (P02769 whole entry, looked up): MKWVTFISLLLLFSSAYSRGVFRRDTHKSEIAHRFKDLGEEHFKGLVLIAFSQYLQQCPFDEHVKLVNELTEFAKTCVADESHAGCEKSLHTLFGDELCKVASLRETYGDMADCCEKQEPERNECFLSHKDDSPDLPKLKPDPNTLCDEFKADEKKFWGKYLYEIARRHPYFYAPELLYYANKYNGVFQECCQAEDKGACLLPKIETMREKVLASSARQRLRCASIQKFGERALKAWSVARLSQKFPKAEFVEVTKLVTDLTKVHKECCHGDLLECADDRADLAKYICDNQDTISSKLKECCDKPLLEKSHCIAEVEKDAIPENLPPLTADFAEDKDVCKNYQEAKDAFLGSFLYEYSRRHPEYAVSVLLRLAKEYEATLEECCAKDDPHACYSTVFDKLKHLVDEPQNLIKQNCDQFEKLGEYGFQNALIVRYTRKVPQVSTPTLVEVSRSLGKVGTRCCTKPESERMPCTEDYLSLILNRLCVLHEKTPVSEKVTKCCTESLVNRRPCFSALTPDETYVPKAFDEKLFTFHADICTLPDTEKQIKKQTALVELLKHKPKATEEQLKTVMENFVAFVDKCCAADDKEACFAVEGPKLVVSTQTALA

Regarding `COC(=O)C[C@H]1O[C@@]2(C[C@@H]1[Si](C)(C)C)C(=O)N(C)c1ccccc12`, the composite z-score was 0.18 in the experiment with Albumin (Bos taurus); 0.0306 in experiment [2]; -0.111 in experiment [3]; 0.288 in experiment [4]; 0.689 in experiment [5]; 0.186 in [6]. Further, the values for the composite z-score (in the experiment on Sam68 (KHDRBS1); in [7]; in experiment [8]) were 0.86, 0.268 and 0.332, respectively. Besides, the composite Z-score in experiment [1] is -0.701 (inactive).

On to `CCCCCC1=C2CNC(Cc3ccccc3)(C(=O)OC)C=C2C(C)C1=O` (stereo not given), for which the composite z-score in the experiment with Albumin (Bos taurus) worked out at 0.638; in experiment [2] it was 0.183; in [3], 0.0878; in experiment [4], 0.648; in experiment [5] it was 2.17; in experiment [6], 0.984. For the same compound, the composite z-score in the experiment on Sam68 (KHDRBS1) was -0.49; in [7] it was -1.52; in experiment [8], -0.86. In addition, the composite Z-score in experiment [1] was 0.881 (inactive).

On to `C=C(C)[C@@H]1CC=C(C(O)C2C=CC3C(=O)N(C)C(=O)C3N2Nc2ccc([N+](=O)[O-])cc2[N+](=O)[O-])CC1` (stereo not given in full), for which the composite z-score with Albumin (Bos taurus) was found to be 0.689; in [2], 0.407; in [3], 0.158; in experiment [4] it was 0.583; in experiment [5], 2.5; in experiment [6] it was 0.005. In addition, the composite z-score in the experiment on Sam68 (KHDRBS1) came out at 1.29; in experiment [7] it was 0.722; in experiment [8], 1.14. Moreover, the composite Z-score in [1] is -0.37 (inactive).

With `COC(=O)[C@@]1(Cc2ccc(OC)cc2)[C@H]2c3cc(C(=O)N4CCCC4)n(Cc4ccc(C(F)(F)F)nc4)c3C[C@H]2CN1C(=O)c1ccccc1`, the composite z-score with Albumin (Bos taurus) amounted to 0.948; in experiment [2], 0.361; in experiment [3], 0.0224; in experiment [4], 0.737; in experiment [5], 0.297; in experiment [6], 0.511. For the same compound, the composite z-score in the experiment with Sam68 (KHDRBS1) was 0.524; in experiment [7] it was -0.249; in experiment [8] it was -0.308. The composite Z-score in [1] was -0.325 (inactive).

As to `N#Cc1ccc(C(O)C2C=CC3C(=O)NC(=O)C3N2Nc2ccc(Cl)cc2Cl)cc1` (stereo not given), the composite z-score with Albumin (Bos taurus) was 0.956; in [2] it was 0.112; in experiment [3] it was 0.132; in experiment [4], 0.651; in [5], 2.94; in experiment [6] it was 1.48. Further, the figures for the composite z-score (with Sam68 (KHDRBS1); in experiment [7]; in experiment [8]) were -0.0258, -0.581 and 0.489, respectively. In addition, the composite Z-score in [1] is 0.868 (inactive).

For `CN(C)CCCNC(=O)[C@@H]1c2ccccc2C(=O)N(Cc2ccccc2C(F)(F)F)[C@H]1c1ccc(CO)cc1`, the composite z-score is 0.334 with Albumin (Bos taurus); -0.0106 in experiment [2]; -0.0996 in experiment [3]; 0.338 in experiment [4]; 1.35 in [5]; 0.2 in experiment [6]. The composite z-score was 0.793 in the experiment on Sam68 (KHDRBS1), -1.5 in [7] and 0.0021 in experiment [8]. The composite Z-score in experiment [1] is 0.0871 (inactive).

In the case of `C=CCC(OC(C)=O)[C@@H]1[C@@H](N(Cc2ccc(-c3cccc(C(F)(F)F)c3)o2)C(=O)Cc2ccc(F)cc2)c2cc(OCCCO)ccc2N1C(=O)Cc1ccc2ccccc2c1` (stereo not given in full), the composite z-score in the experiment with Albumin (Bos taurus) was -0.0508; in experiment [2] it was -0.182; in experiment [3], -0.104; in experiment [4], -0.25; in experiment [5] it was 0.121; in experiment [6], -0.169. Besides, the composite z-score was -2.04 in the experiment with Sam68 (KHDRBS1), 0.0229 in experiment [7] and -0.492 in experiment [8]. For the same compound, the composite Z-score in [1] is -0.186 (inactive).

On to `O=C1O[C@H](Cc2ccccc2)[C@@H]2[C@H]3C=CCCC=C3CN2[C@H]1Cc1ccc(O)cc1`, for which the composite z-score with Albumin (Bos taurus) was -0.314; in [2] it was 0.0208; in [3], -0.122; in [4], 0.746; in [5] it was -0.265; in experiment [6], -0.256. In addition, the composite z-score in the experiment with Sam68 (KHDRBS1) was -1.09; in [7], -0.278; in [8], -0.211. The composite Z-score in [1] is -0.263 (inactive).

With `COC(=O)[C@@]1(Cc2ccccc2)[C@H]2c3cc(C(=O)N4CCCC4)n(Cc4ccc(OC)c(OC)c4)c3C[C@H]2CN1C(=O)c1ccccc1`, the composite z-score with Albumin (Bos taurus) came out at 0.909; in experiment [2], 1.11; in experiment [3], 0.204; in [4] it was 0.853; in experiment [5], 3.22; in experiment [6], 0.382. The composite z-score was 1.04 in the experiment with Sam68 (KHDRBS1), -1.05 in [7] and 0.827 in experiment [8]. Moreover, the composite Z-score in [1] is 0.651 (inactive).

Consider `NC(=O)N1C(=O)C2C(C1=O)C1C=C(CCCO)C2C(c2ccc(CN3CCCC3)cc2)N1Cc1sc2ccccc2c1Cl` (stereo not given), for which the composite z-score in the experiment with Albumin (Bos taurus) was 0.492; in experiment [2], 0.124; in [3], -0.258; in [4], 0.832; in [5], 0.712; in experiment [6], 0.242. For the same compound, the composite z-score was -0.0045 with Sam68 (KHDRBS1), -0.352 in experiment [7] and 0.271 in experiment [8]. Moreover, the composite Z-score in experiment [1] is -1.02 (inactive).

On to `[N-]=[N+]=Nc1ccccc1C[C@@]1(C(=O)NCC(O)CO)N=C(c2ccc(OCCCO)cc2)O[C@@H]1c1ccccc1` (stereo not given in full), for which the composite z-score in the experiment with Albumin (Bos taurus) is 0.579; in experiment [2], -0.152; in experiment [3], 0.0231; in experiment [4], 0.719; in [5], 2.01; in experiment [6] it was 0.353. Also, the results for the composite z-score (in the experiment on Sam68 (KHDRBS1); in [7]; in [8]) were 0.206, -1.26 and 0.446, respectively. Moreover, the composite Z-score in experiment [1] was -0.362 (inactive).

Turning to `CCOC(=O)C[C@H]1[C@H](OC(=O)c2cc3ccccc3oc2=O)[C@@H](NC(=O)CC(C)C)c2cc(OCCCO)ccc2N1C(=O)Cc1ccc(OC)cc1`, the composite z-score in the experiment with Albumin (Bos taurus) was 0.136; in experiment [2], -0.0376; in [3] it was -0.146; in experiment [4] it was 0.607; in [5], 0.935; in experiment [6], 0.18. In addition, the composite z-score in the experiment with Sam68 (KHDRBS1) was 0.887; in experiment [7], 0.0676; in experiment [8], 0.433. In addition, in [1], the composite Z-score was 0.642 (inactive).

In the case of `O=C1C2C=CC(C(O)c3ccc([N+](=O)[O-])cc3)N(Nc3ccccc3F)C2C(=O)N1c1ccccc1` (stereo not given), the composite z-score with Albumin (Bos taurus) is 1.04; in [2], -0.124; in experiment [3], 0.0323; in experiment [4], 0.703; in experiment [5], -0.309; in experiment [6], 1.06. Besides, the composite z-score with Sam68 (KHDRBS1) is 0.808; in [7], -0.445; in experiment [8], 0.886. In experiment [1], the composite Z-score was 0.0431 (inactive).

On to `COc1ccc(C(O)C2C=CC3C(=O)N(C)C(=O)C3N2N(c2ccccc2)c2ccccc2)cc1` (stereo not given), for which the composite z-score is 0.86 with Albumin (Bos taurus); 0.016 in experiment [2]; -0.0657 in experiment [3]; 0.728 in experiment [4]; 1.49 in experiment [5]; 0.0978 in [6]. Moreover, the composite z-score with Sam68 (KHDRBS1) was found to be 0.731; in experiment [7] it was 0.0617; in experiment [8] it was 0.632. For the same compound, the composite Z-score in experiment [1] was 0.828 (inactive).
